Results taken from the supplement of paper PMC11732987, “Enantioselective OTUD7B fragment discovery through chemoproteomics screening and high-throughput optimisation” (Communications Chemistry, 2025).

Legend:
Assay in all cases: log2 ratio of Biotin-Ahx-Ub-VS probe labelling (fragment/DMSO); higher = less target engagement (more negative = stronger competition), active = hit call of the paper (q ≤ 0.05, log2 ratio ≤ -1)
Details in all cases: compound concentration: 200 uM; treatment time: 3 h
USP34 = USP34 (UniProt Q70CQ2)
Chain of USP34 (Q70CQ2 whole entry, the tested form may be a part): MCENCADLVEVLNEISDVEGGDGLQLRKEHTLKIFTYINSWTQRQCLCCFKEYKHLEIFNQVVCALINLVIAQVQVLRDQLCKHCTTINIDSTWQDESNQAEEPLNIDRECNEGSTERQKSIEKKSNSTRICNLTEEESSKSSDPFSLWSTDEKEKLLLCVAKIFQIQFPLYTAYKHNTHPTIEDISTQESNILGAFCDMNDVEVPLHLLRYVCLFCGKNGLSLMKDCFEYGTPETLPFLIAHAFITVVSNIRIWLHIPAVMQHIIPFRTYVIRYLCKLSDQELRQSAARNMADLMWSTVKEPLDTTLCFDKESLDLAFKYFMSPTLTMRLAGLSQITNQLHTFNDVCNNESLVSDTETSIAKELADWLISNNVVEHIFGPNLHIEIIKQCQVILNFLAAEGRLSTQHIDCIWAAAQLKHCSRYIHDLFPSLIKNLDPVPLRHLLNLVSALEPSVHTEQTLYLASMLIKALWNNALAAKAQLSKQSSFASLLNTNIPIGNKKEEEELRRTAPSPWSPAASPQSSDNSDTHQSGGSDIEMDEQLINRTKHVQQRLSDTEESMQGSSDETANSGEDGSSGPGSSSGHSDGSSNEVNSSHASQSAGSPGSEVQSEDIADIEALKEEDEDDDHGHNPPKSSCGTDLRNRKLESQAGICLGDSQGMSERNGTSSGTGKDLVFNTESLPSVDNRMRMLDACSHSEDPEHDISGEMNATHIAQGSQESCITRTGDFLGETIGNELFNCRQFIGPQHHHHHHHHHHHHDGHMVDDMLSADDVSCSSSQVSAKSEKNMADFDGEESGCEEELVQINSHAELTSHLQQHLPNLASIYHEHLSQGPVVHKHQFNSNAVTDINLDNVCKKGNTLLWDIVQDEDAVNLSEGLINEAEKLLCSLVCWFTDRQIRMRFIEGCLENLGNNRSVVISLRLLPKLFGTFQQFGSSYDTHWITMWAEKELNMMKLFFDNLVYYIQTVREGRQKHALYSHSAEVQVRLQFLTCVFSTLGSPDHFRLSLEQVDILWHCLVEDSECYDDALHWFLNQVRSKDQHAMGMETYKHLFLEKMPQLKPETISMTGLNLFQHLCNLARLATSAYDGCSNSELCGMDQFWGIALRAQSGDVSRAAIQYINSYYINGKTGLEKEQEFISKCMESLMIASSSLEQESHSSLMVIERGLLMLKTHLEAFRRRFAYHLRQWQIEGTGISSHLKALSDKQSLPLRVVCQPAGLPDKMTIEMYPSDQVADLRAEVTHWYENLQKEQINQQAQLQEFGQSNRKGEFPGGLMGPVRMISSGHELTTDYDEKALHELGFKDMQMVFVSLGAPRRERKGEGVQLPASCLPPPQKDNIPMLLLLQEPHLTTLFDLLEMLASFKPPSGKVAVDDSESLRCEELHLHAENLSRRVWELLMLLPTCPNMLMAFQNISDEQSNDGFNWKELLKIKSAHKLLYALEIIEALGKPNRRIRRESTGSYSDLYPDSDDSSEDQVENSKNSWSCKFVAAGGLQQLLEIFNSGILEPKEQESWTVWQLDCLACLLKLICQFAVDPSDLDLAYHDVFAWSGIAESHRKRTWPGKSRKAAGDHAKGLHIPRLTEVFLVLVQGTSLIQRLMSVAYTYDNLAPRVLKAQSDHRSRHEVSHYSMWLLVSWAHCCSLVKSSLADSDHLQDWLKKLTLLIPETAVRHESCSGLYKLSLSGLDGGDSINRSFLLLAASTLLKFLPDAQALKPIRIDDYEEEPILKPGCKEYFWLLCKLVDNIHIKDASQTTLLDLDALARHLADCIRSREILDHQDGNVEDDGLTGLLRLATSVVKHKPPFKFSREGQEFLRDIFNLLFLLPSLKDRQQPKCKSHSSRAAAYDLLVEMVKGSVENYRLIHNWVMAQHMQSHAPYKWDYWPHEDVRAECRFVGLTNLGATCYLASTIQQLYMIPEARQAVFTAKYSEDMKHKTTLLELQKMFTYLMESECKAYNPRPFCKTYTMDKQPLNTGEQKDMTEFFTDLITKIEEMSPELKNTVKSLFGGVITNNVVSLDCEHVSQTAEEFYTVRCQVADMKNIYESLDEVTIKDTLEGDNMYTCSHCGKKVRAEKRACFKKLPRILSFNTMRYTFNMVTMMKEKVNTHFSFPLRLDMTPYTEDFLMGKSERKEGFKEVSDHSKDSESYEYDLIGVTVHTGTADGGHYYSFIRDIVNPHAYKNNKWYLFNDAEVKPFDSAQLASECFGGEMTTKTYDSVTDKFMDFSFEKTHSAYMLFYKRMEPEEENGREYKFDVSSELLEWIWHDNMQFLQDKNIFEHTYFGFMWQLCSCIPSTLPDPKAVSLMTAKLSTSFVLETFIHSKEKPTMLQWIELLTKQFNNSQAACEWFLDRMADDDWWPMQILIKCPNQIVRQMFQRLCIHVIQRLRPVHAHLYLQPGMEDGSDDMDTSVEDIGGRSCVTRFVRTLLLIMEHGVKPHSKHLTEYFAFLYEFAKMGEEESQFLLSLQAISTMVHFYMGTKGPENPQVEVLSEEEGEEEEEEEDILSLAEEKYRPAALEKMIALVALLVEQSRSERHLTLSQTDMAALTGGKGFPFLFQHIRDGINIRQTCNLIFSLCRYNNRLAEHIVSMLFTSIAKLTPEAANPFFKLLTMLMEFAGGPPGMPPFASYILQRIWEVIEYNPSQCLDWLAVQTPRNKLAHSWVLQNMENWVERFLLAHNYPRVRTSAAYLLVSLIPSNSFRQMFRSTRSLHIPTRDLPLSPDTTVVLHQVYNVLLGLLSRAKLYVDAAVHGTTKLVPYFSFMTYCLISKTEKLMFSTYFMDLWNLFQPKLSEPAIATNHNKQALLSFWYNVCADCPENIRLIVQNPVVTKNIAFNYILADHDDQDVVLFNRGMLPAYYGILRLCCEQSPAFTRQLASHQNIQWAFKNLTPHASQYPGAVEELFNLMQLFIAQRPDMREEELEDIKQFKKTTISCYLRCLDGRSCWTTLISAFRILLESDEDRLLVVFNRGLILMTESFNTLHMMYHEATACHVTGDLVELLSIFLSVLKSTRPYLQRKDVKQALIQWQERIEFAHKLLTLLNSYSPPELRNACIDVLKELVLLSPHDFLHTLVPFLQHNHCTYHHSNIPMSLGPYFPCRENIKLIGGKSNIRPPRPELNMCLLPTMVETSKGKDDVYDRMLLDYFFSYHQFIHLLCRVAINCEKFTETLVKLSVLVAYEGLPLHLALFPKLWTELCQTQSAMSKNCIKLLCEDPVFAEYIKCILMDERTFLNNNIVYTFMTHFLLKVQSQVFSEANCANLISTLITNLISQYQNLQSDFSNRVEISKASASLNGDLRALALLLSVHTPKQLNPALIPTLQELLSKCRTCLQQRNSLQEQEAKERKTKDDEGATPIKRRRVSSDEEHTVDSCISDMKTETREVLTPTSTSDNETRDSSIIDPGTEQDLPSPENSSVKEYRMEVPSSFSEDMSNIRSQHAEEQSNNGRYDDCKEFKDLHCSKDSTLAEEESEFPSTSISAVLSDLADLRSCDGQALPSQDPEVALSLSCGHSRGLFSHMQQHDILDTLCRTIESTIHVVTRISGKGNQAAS
How it was run: (§1)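 Fragment (200 µM) or vehicle was incubated for 3 h with triplicate HEK293T lysate samples of 495 µg, which were then treated with Biotin-Ahx-Ub-VS at 0.5 µM final for 1 h. Labelled DUBs were enriched on NeutrAvidin, digested with LysC and trypsin, and analysed by diaPASEF LC-MS/MS. Values are average log2 fragment/vehicle ratios from an unpaired t-test on global-median-normalised Spectronaut label-free quantities, using proteins with ≥2 unique peptides.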

USP36 = biological target: T1, USP36 (UniProt Q9P275)
T1 sequence (whole entry): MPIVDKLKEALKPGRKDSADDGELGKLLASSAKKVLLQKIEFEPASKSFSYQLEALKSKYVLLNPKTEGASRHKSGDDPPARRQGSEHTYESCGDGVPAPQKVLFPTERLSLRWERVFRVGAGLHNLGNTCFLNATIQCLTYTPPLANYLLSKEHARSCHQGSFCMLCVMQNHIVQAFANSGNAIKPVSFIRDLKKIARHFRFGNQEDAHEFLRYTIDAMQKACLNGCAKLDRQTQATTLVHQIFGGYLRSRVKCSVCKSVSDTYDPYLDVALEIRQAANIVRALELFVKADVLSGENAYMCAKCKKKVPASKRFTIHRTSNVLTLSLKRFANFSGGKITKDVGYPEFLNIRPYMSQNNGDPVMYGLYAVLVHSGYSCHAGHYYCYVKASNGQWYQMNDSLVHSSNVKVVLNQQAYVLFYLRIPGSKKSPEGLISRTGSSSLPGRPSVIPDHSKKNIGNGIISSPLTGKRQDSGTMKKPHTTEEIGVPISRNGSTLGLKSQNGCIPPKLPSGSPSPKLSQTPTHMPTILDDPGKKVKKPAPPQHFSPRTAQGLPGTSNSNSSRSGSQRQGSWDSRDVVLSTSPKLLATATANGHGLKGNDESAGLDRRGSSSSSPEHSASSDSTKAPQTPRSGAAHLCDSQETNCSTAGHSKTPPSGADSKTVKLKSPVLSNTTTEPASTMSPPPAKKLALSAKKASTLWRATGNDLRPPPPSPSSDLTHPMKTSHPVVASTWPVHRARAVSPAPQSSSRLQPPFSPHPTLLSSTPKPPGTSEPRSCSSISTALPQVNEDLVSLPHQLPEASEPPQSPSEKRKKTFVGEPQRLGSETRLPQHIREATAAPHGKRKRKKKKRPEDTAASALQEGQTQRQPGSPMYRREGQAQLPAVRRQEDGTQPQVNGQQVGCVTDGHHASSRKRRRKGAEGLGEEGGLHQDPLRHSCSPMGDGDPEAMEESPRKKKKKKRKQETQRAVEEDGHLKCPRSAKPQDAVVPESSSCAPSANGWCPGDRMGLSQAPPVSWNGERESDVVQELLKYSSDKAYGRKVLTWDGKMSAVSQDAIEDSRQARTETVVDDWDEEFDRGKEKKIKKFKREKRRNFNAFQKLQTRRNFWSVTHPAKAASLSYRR
How it was run: as §1

USP38 = biological target: T2, USP38 (UniProt Q8NB14)
T2 sequence (whole entry): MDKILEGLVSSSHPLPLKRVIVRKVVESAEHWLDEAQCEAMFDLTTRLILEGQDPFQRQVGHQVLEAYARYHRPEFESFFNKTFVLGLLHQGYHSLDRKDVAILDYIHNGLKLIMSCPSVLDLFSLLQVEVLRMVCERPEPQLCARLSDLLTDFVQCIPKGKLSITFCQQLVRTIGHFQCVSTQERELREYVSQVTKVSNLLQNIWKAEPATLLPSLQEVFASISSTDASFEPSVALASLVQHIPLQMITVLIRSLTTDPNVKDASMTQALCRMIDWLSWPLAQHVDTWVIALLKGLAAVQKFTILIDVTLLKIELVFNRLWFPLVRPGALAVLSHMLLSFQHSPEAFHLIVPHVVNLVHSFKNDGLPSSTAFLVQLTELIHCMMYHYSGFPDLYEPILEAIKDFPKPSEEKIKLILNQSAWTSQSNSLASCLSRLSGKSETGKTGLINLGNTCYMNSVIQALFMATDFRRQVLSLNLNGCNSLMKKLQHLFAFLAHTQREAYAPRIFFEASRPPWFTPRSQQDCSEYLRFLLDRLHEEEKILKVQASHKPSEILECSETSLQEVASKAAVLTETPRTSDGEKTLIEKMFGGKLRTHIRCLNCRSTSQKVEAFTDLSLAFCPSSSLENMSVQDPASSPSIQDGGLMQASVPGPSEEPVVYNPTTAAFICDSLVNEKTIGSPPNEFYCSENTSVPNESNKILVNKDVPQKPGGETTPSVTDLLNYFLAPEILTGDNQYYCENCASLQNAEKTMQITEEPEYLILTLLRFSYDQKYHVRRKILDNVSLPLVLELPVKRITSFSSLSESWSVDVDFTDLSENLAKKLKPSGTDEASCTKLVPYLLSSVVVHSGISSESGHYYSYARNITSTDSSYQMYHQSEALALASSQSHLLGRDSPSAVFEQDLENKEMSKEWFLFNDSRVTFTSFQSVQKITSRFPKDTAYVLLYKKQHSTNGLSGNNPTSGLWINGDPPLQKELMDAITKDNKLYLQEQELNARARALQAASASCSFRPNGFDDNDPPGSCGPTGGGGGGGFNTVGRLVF
How it was run: as §1

USP39 = biological target: T3, USP39 (UniProt Q53GS9)
T3 sequence (whole entry): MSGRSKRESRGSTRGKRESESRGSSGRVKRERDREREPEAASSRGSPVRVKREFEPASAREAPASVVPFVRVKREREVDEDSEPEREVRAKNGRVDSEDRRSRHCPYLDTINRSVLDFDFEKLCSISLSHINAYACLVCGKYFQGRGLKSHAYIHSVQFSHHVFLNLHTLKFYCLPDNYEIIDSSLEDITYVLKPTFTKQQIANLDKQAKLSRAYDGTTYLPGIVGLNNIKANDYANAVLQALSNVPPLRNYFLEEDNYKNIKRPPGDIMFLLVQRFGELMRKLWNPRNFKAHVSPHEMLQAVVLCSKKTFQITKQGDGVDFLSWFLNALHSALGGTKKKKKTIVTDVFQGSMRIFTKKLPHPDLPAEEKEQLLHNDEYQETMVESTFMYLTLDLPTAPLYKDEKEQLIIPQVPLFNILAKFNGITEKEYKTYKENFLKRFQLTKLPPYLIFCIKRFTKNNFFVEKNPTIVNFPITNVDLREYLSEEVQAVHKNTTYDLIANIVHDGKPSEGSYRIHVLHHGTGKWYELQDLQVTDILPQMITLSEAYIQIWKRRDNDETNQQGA
How it was run: as §1

USP4 = biological target: T4, USP4 (UniProt Q13107)
T4 sequence (whole entry): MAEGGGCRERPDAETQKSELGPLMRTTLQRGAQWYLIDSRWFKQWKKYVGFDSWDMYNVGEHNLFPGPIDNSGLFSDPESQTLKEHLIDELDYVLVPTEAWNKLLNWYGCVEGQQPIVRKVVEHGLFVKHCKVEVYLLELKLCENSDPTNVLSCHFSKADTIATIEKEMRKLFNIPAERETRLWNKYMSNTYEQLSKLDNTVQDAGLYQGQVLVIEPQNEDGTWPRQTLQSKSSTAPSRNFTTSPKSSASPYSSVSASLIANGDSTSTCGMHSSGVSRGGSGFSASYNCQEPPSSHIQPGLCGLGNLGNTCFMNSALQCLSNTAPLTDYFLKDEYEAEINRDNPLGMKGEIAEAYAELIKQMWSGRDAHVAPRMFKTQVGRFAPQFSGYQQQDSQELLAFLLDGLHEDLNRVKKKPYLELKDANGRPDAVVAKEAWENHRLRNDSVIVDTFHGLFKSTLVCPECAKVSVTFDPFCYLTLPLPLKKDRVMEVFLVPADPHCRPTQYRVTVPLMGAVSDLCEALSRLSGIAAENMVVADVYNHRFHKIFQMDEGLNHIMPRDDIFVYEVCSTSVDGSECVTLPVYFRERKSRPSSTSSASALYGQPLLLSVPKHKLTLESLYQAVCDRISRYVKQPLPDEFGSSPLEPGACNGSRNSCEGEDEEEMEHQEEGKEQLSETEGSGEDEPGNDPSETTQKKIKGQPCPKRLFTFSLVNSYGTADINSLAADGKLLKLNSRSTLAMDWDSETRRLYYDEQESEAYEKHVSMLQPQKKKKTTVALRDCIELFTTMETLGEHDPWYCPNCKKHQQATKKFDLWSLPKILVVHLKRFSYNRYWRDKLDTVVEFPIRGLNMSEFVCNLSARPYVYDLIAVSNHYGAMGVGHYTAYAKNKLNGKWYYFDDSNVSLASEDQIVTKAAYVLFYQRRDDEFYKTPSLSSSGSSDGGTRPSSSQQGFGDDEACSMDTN
How it was run: as §1

Measured: log2 ratio of Biotin-Ahx-Ub-VS probe labelling

Cc1cccc(N(CCC#N)C(=O)CCl)c1C
inactive: USP34 -0.119 | USP36 -0.0707 | USP38 -0.0489 | USP39 -0.305 | USP4 0.163
